These results are taken from PubChem BioAssay AID1117359 (Southern Research Institute, 2015).

The whole screen tested about 1,500 compounds, of which about 460 (31%) were called active.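 How the source made its calls: active means viability at or below 80% at any tested concentration, marking the compound as toxic; inactive means the rest.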 A selection follows. Results with a measured potency or affinity are listed apart.

The nature of the assay: THP-1 cell cytotoxicity, dose response, cytotoxicity control for Vif-APOBEC3G degradation inhibitor project, THP-1 cells (AID 1117359). As to conditions: THP-1 viability, CellTiter-Glo luminescence, 72 h; series mostly up to 40 µM.
In the case of `CCCCC1=CC2=CC(=O)C(C)(OC(=O)C3CCCC3)C(=O)C2=CO1` (stereo not given), the molecule was classed as inactive.

For the molecule `Cc1cccc(OCc2nc(C)cc(=O)[nH]2)c1`, the molecule was classed as inactive.

Take `OC(c1ccc(Cl)cc1)C(O)c1nc2ccccc2[nH]1` (stereo not given): the call was inactive.

As to `COc1ccc(NC(=O)c2cc(-c3ccco3)nc3ccccc23)cc1S(=O)(=O)N1CCOCC1`, the result was inactive.

In the case of `COc1ccc(N(CC(=O)NCc2ccccc2C)S(=O)(=O)c2ccc(C)cc2)cc1OC`, the outcome was inactive.

Consider `CCc1cccc(CC)c1-n1c(SCC(=O)N2CCCc3ccccc32)nc(O)cc1=O`, for which the result was inactive.

In the case of `CCc1ccc(-c2nc(SCC(=O)NC3CCS(=O)(=O)C3)n[nH]2)cc1` (stereo not given), the call was inactive.

Take `O=C(CSc1ncnc2ccccc12)Nc1cccc(S(=O)(=O)N2CCOCC2)c1`: the result was inactive.

On to `O=C(CCCCCCC(=O)NCc1ccccc1)NCc1ccccc1`, for which the call was inactive.

Turning to `COc1ccccc1NC(=O)CN(Cc1ccco1)C(=O)c1cccs1`, the call was inactive.

Regarding `CC1(C)Cc2c(cnn2-c2ccccc2)C(NC(=O)CCCN2CCCCC2=O)C1` (stereo not given), the molecule was called inactive.

For `CCOC(=O)c1ccc(CC(=O)c2ccc(O)c(O)c2O)o1`, the call was inactive.

For `Cc1ccc(C(=O)NNS(=O)(=O)c2ccc(F)cc2)cc1`, the molecule was classed as inactive.

As to `O=C(NNC(=O)c1ccccc1F)c1cccc(-n2cccc2)c1`, the outcome was inactive.

For `CN(C(=O)c1ccc(OC2CCN(S(=O)(=O)N(C)C)CC2)cc1)C1CCCCC1`, the result was inactive.

On to `CCOC(=O)Cn1c(=O)c2c(nc3n2CCN3Cc2ccccc2)n(C)c1=O`, for which the outcome was inactive.

As for `O=C(Cc1ccc2c(c1)OCCO2)N1CCN(S(=O)(=O)c2cccs2)CC1`, the result was inactive.

As for `COc1ccc(N2CCC(CNS(=O)(=O)c3cccc(C(F)(F)F)c3)C2)cc1` (stereo not given), the call was inactive.

Turning to `CN(C)/C=N/NC(=O)c1ccccc1Cl`, the outcome was inactive.

`COC(=O)c1ccc(COc2ccc(/C=N/Nc3cccc(C(=O)O)c3)cc2)cc1`: the molecule was classed as inactive.

As to `O=c1cc(OCc2ccccc2)cc[nH]1`, the molecule was called inactive.

As for `C[C@H](NC(=O)OCc1ccccc1)C(=O)NNC(=O)[C@H](C)NC(=O)OCc1ccccc1`, the molecule was called inactive.

As for `O=C(Nc1ccc(COc2ccccc2)cc1)Oc1ccccc1N1CCOCC1`, the outcome was inactive.

Take `CCN(CC(=O)Nc1c(F)cccc1F)C(=O)c1cccc(-n2cccc2)c1`: the call was inactive.

For `CCCCC1=CC2=C(c3ccco3)C(=O)C(C)(OC(=O)c3ccc(OC)cc3)C(=O)C2=CN1CCCCO` (stereo not given), the molecule was called inactive.

Regarding `CC(=O)Nc1ccc(C=C(C#N)c2ccc(C)cc2)cc1`, the result was inactive.

With `CCOc1ccc(CCNC(=O)C2CC(C)=CCC2C(=O)O)cc1OCC` (stereo not given), the call was inactive.

As to `CCCCc1cc(=O)oc2cc(OCC(=O)N(CC)CC)c(Cl)cc12`, the outcome was inactive.

For the molecule `C[C@H](NC(=O)NCc1cccs1)C(=O)O`, the result was inactive.

For the molecule `CSc1cccc(NC(=O)C(C)C)c1`, the molecule was called inactive.

With `CCOC(=O)c1cc2c(c(CCO)n1)[C@H](CCO)N(S(=O)(=O)C(C)(C)C)C2`, the molecule was classed as inactive.

For `Cc1oc(/N=C/c2cccc3ccccc23)c(C#N)c1C`, the call was inactive.

`CCN1CCN(Cc2cc(=O)oc3ccc(C)cc23)CC1`: the call was inactive.

`COC(=O)C(Cc1c[nH]c2ccccc12)NC(=O)C(C)C` (stereo not given): the result was inactive.

`Cc1ccc(NC(=O)C(C)Sc2nc3nc(C)cc(C)n3n2)cc1` (stereo not given): the molecule was called inactive.

For `O=S(=O)(c1ccc2nc(-c3ccco3)c(-c3ccco3)nc2c1)N1CCOCC1`, the molecule was called inactive.

On to `Cc1ccc(CNC(=O)CN(c2cccc([N+](=O)[O-])c2)S(C)(=O)=O)cc1`, for which the molecule was called inactive.

As to `CC(NC(=O)C(NS(=O)(=O)c1cccs1)C(C)C)c1ccc(S(N)(=O)=O)cc1` (stereo not given), the call was inactive.

In the case of `Cc1cc(=O)nc2c3ccccc3n(C(C)C(=O)NCCC(C)C)n12` (stereo not given), the call was inactive.

For the molecule `Cc1cc(C)cc(N(CCC#N)C(=O)CSc2nc3nc(C)cc(C)n3n2)c1`, the result was inactive.

In the case of `Cc1ccc(OCc2ccc(C(=O)NN)o2)cc1C`, the molecule was classed as inactive.

Regarding `Cc1c(NC(=O)COC(=O)c2ccccc2Cl)c(=O)n(-c2ccccc2)n1C`, the molecule was classed as inactive.

On to `NC(=O)c1ccc(NC(=O)CSc2nc3ccccc3c(=O)n2CCCN2CCOCC2)cc1`, for which the outcome was inactive.

Regarding `O=C(NC1CCCCC1)C(c1ccc(Cl)cc1)N(C(=O)c1ccccn1)c1cccnc1` (stereo not given), the outcome was inactive.

With `Cc1ccccc1Cn1cc(NC(=O)c2cc(C3CC3)on2)cn1`, the result was inactive.

As to `O=C(c1cccc(S(=O)(=O)N2CCCC2)c1)N1CCOCC1`, the result was inactive.

As for `COc1ccc(NC(=S)N(CCCN2CCCC2)Cc2ccco2)cc1`, the molecule was called inactive.

As for `CCOC(=O)C1(Cc2ccc(OC)cc2)CCN(C(=O)c2cccc3nccnc23)CC1`, the call was inactive.

Turning to `CCOc1ccc(-n2c(C)nc(O)c2N=Nc2ccccc2)cc1`, the call was inactive.

Take `COc1cccc(NC(=O)Nc2nnc(N3C(C)CCCC3C)s2)c1` (stereo not given): the call was inactive.

Turning to `O=C1N=C(N2CCN(c3ccccc3)CC2)S/C1=C\c1ccco1`, the result was inactive.

As to `CCCCn1c(N)c(N(CCOC)C(=O)c2cc(-c3ccco3)nc3ccccc23)c(=O)[nH]c1=O`, the call was inactive.

Turning to `CCOc1ccc(/C=C2\SC(=S)N(CCC(=O)O)C2=O)cc1`, the outcome was inactive.

Turning to `C=CCOc1ccc(/C=C2\SC(=S)N(CCC(=O)O)C2=O)cc1`, the call was inactive.

Consider `CN(CCC#N)C(=O)COC(=O)c1c2c(nc3ccccc13)/C(=C\c1ccco1)CC2`, for which the molecule was classed as inactive.

On to `COc1ccccc1C(C#N)N1N=C(C)CC1(C)C` (stereo not given), for which the call was inactive.

For the molecule `CCCN(CC(=O)Nc1ccccc1C)C(=O)COC(=O)c1cnc(C)cn1`, the call was inactive.

In the case of `O=C(COc1ccccc1C(=O)O)Nc1ccc(SC(F)F)cc1`, the molecule was called inactive.

For `COc1ccccc1NC(=O)COC(=O)c1cc2c(s1)CCC2`, the result was inactive.

For `CN(C)CCCN(CCCN(C)C)C(=S)Nc1ccc(S(=O)(=O)N2CCOCC2)cc1`, the molecule was classed as inactive.

For `CCNc1ccc(Br)cc(C(=O)/C=C/c2ccc(Cl)cc2)c1=O`, the molecule was called inactive.

Regarding `CNc1ccc(Br)cc(C(=O)/C=C/c2ccc(OC)cc2)c1=O`, the molecule was called inactive.

As to `COc1ccc(Br)c(C(=O)NC(C)(C)CO)c1`, the molecule was classed as inactive.

`O=C(CCc1ccccc1)NNC(=S)NCCc1ccccc1`: the molecule was called inactive.

Take `O=C1CCCCC1Oc1ccc2ccc(=O)oc2c1` (stereo not given): the molecule was classed as inactive.

Consider `Cc1ccc(OCCC(=O)OCC(=O)c2ccc3c(c2)NC(=O)CO3)cc1`, for which the outcome was inactive.

Take `CN=c1scc(C)n1/N=C/c1ccc(O)c(O)c1O`: the call was inactive.

For `Oc1ccc(/C=N/N2CCCCC2)c(O)c1O`, the molecule was classed as inactive.

For `Oc1ccc(/C=N/N2CCOCC2)c(O)c1O`, the result was inactive.

In the case of `CCOC(=O)C1CCCN(C(=O)c2cc(-c3ccco3)nc3ccccc23)C1` (stereo not given), the result was inactive.
